Test [1] relates to Plasmodium falciparum Sir2 (PF13_0152, Sir2A). The experiment in a line: Plasmodium falciparum Sir2A binding compounds – biochemical, small-molecule microarray, 635 nm fluorescence, primary screen (AID 1098).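 Also: score merges spot fluorescence intensity with its signal-to-noise ratio.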 To be noted: fluorescence 635 nm, higher = more signal.
Test [2] in a line: probe aDKK1 binding to arrayed compounds – biochemical, biotinylated probe, 635/667 nm fluorescence, primary screen (AID 1099).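 Also: score merges 667nm spot fluorescence with signal to noise across triplicate slides.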 To be noted: small-molecule microarray, higher = more signal.
The nature of test [3]: probe aCHRDL2 binding to arrayed compounds – biochemical, biotinylated probe, 635/667 nm fluorescence, primary screen (AID 1100). The following applies: small-molecule microarray, higher = more signal.
Test [4] can be described thus: change in splice reporter luminescence, either direction, cell-based, HEK293, spliceosome inhibition project, primary screen (AID 1101).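 Also: HEK293 cells carrying a splicing-competent luciferase reporter gene; test concentration not given here.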 The following applies: HEK293 splicing luciferase reporter, 24 h, higher = more signal, called active from +8 up or from −8 down. Background: Reporter assays use an easily measured gene product as a stand-in for the process of interest.

Test [5] concerns the target Fibroblast growth factor 10 (Homo sapiens) (UniProt O15520). Put plainly: compounds binding fibroblast growth factor 10 – biochemical, small-molecule microarray, 635 nm fluorescence, primary screen (AID 1102). The following applies: FGF10 binding, fluorescence 635 nm, higher = more signal.
For test [6], the system named is glycogen synthase kinase-3 (GSK3A per assay name; protocol says GSK3B). The experiment in a line: compounds binding glycogen synthase kinase-3 – biochemical, small-molecule microarray, 635 nm fluorescence, GSK3A, primary screen (AID 1103). Also: the record names both GSK3A and GSK3B. To be noted: fluorescence 635 nm, higher = more signal.
For test [7], the target named is Epidermal growth factor receptor (Homo sapiens) (UniProt P00533). Put plainly: compounds binding epidermal growth factor receptor – biochemical, small-molecule microarray, 635 nm fluorescence, primary screen (AID 1104).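 Also: score merges 667 nm emission intensity with spot signal to noise over triplicate slides.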 The following applies: EGFR binding, higher = more signal.
Sequence of Epidermal growth factor receptor (Homo sapiens) (P00533 whole entry, looked up): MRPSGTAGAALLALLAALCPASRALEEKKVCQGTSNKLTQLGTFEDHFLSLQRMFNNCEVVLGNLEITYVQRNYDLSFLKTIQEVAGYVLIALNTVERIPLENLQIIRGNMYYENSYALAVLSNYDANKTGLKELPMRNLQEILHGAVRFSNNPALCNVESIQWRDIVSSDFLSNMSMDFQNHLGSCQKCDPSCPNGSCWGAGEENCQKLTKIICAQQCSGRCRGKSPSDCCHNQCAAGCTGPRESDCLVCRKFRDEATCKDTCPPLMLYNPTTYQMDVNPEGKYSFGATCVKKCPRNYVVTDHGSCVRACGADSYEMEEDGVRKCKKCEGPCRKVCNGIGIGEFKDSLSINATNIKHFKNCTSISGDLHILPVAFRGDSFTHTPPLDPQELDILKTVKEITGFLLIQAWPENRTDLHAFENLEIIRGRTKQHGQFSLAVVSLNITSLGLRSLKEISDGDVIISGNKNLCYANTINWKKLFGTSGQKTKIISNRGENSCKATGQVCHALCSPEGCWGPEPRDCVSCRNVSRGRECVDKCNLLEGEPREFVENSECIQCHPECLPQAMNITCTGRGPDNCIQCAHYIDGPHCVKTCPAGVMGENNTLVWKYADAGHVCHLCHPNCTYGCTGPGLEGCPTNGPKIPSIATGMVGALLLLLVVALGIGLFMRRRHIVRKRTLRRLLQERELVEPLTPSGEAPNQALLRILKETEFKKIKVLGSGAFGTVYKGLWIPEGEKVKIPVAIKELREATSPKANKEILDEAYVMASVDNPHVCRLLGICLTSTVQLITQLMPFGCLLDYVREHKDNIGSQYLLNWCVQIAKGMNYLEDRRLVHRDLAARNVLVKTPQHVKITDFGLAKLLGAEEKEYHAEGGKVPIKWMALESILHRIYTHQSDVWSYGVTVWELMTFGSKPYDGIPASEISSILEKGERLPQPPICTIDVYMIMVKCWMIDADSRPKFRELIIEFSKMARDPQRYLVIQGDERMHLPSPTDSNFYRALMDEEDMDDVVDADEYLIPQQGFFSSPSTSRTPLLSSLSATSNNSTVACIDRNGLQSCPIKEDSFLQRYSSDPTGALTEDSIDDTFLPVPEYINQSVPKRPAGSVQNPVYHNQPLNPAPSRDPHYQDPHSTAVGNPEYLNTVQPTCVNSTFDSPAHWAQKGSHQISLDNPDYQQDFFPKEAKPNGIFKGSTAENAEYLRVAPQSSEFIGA
Test [8] deals with Follistatin-related protein 3 (Homo sapiens) (UniProt O95633). Put plainly: compounds binding follistatin-related protein 3 – biochemical, small-molecule microarray, 635 nm fluorescence, primary screen (AID 1105).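 Also: score merges emission near 667 nm and signal to noise per printed spot across three slides.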 The following applies: FSTL3 binding, higher = more signal.
Sequence of Follistatin-related protein 3 (Homo sapiens) (O95633 whole entry, looked up): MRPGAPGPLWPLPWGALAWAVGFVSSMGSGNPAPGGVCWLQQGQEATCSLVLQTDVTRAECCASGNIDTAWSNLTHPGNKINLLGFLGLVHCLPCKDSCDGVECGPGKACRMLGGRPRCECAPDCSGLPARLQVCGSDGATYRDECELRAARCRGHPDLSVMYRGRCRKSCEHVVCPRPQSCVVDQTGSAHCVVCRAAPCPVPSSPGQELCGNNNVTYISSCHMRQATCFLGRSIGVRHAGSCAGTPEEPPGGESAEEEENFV
For test [9], the target named is Dickkopf-related protein 1 (Homo sapiens) (UniProt O94907). The experiment in a line: small molecules binding DKK1 protein – biochemical, small-molecule microarray, 635 nm fluorescence scan, primary screen (AID 1106).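 Also: score merges emission near 667 nm with signal to noise over three replicate slides.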 To be noted: higher = more signal.
Sequence of Dickkopf-related protein 1 (Homo sapiens) (O94907 whole entry, looked up): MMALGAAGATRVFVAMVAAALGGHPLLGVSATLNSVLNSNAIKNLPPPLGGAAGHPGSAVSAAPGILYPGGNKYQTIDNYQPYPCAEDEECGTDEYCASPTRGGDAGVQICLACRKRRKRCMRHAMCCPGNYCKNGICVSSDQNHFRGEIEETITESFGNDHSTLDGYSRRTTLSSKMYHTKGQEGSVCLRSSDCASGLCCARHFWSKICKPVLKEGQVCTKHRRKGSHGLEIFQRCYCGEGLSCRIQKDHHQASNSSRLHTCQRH
In test [10] the test system is Inhibin beta A chain (activin A). Put plainly: small molecules binding activin A – biochemical, small-molecule microarray, 635 nm fluorescence scan, primary screen (AID 1107).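 Also: mouse activin A protein probed at 4.33 µg/mL on printed slides; score merges bound-protein fluorescence near 667 nm with spot signal-to-noise.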 To be noted: INHBA, higher = more signal.
Test [11] has as its system Human papillomavirus type 1a protein E7 (residues 44-93). The experiment in a line: small molecules binding HPV E7 44-93 – biochemical, small-molecule microarray, residues 44-93, 635 nm fluorescence, primary screen (AID 1108).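 Also: E7 fragment applied at 1 µg/mL in TBST for 1 h at 4 C; score combines spot fluorescence with its signal to noise ratio.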 The following applies: fluorescence 635 nm, higher = more signal.
Test [12] can be described thus: hepatitis C replication reporter changes, two-sided – Huh7 cells, luciferase reporter, HCV replication inhibitor project, primary screen (AID 1109).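 Also: huh7 hepatoma cells harbouring a luciferase neomycin HCV replicon reporter; luciferase luminescence as measure of HCV replicon replication; test concentration not given here.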 The following applies: Huh7 HCV replicon luciferase reporter, 48 h; higher = more signal.
Test [13] concerns the target Left-right determination factor 2 (Homo sapiens) (UniProt O00292). Put plainly: small molecules binding LEFTY2 protein – biochemical, small-molecule microarray, 635 nm fluorescence scan, primary screen (AID 1110). The following applies: higher = more signal.
For test [14], the target named is Calmodulin-1 (Homo sapiens) (UniProt P0DP23). The experiment in a line: small molecules binding calmodulin-1 with EGTA – biochemical, small-molecule microarray, Cy5-labelled CALM1, profiling panel (AID 1111).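 Also: labelled calmodulin applied in Tris saline Tween buffer holding calcium plus EGTA and DTT.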 The following applies: Cy5-CALM1 binding fluorescence, higher = more signal.
Test [15] shares this target. Put plainly: small molecules binding Ca-loaded calmodulin-1 – biochemical, small-molecule microarray, Cy5-labelled CALM1, plus calcium, artefact control for SMM control-protein annotation, profiling panel (AID 1112).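 Also: score merges spot fluorescence with signal to noise from triplicate slides.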 The following applies: Cy5-CALM1 binding fluorescence, higher = more signal.
A short description of test [16]: probe aWnt5a binding to arrayed compounds – biochemical, biotinylated probe, 635/667 nm fluorescence, primary screen (AID 1113).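 Also: score merges 667 nm fluorescence intensity with signal-to-noise per printed feature.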 The following applies: small-molecule microarray, higher = more signal.
The nature of test [17]: probe aShh binding to arrayed compounds – biochemical, biotinylated probe, 635/667 nm fluorescence, primary screen (AID 1114).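 Also: probe is biotin-labelled aShh protein from a stem cell growth factor screen; measures binding of labelled protein to compounds printed on the slide; score merges feature fluorescence at 667 nm with signal-to-noise.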 The following applies: small-molecule microarray, higher = more signal.
Test [18] can be described thus: probe aNog binding to arrayed compounds – biochemical, biotinylated probe, 635/667 nm fluorescence, primary screen (AID 1115).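 Also: probe is biotinylated aNog protein used at 0.15 µg/mL for 1 h at 4 C; z-score combines 667 nm fluorescence of each spot with its signal to noise.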 The following applies: small-molecule microarray, higher = more signal.
Test [19] has as its target Torsin-1A-interacting protein 1 (Homo sapiens) (UniProt Q5JTV8). Put plainly: compound microarray binding of lysate hLAP1 – cell lysate, small-molecule microarray, COS7 lysate, 635/667 nm fluorescence, primary screen (AID 1116). To be noted: 635 nm fluorescence, higher = more signal.
The target in test [20] is Alpha-bungarotoxin (Bungarus multicinctus) (UniProt P60615). The experiment in a line: compounds binding labelled alpha-BTX control protein – biochemical, small-molecule microarray, Alexa647 label, 635/667 nm fluorescence, artefact control for SMM control protein annotation, profiling panel (AID 1117). The following applies: alpha-BTX-A647 binding fluorescence, higher = more signal.
Sequence of Alpha-bungarotoxin (Bungarus multicinctus) (P60615 whole entry, looked up): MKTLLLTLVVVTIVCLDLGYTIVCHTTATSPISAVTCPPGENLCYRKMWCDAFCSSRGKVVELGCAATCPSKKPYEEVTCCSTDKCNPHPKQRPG

Active and inactive are the calls of the source.

Sequence of Left-right determination factor 2 (Homo sapiens) (O00292 whole entry, looked up): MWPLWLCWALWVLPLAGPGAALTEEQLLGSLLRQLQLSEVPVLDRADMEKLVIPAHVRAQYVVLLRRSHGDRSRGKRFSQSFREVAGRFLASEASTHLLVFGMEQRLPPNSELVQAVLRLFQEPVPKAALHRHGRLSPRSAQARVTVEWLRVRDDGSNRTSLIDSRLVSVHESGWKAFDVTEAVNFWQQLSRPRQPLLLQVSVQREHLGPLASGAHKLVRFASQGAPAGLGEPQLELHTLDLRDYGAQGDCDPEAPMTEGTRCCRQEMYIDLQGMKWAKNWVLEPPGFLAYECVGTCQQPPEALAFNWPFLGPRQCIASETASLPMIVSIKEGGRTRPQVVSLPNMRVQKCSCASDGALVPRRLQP
Sequence of Torsin-1A-interacting protein 1 (Homo sapiens) (Q5JTV8 whole entry, looked up): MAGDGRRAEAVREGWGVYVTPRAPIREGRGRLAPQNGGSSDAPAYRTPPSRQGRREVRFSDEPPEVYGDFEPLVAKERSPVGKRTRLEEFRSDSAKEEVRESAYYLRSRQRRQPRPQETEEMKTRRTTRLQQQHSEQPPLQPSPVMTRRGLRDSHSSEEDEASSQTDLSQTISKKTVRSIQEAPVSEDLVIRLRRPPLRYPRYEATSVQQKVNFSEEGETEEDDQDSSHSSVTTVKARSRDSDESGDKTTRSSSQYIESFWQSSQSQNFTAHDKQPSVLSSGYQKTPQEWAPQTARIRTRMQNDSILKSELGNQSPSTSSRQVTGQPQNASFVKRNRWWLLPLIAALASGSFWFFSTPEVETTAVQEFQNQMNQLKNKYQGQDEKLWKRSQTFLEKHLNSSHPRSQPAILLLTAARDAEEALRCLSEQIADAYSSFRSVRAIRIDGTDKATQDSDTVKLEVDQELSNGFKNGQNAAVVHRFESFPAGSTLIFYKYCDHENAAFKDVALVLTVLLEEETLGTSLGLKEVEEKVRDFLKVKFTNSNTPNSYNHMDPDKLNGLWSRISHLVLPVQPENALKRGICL
Sequence of Fibroblast growth factor 10 (Homo sapiens) (O15520 whole entry, looked up): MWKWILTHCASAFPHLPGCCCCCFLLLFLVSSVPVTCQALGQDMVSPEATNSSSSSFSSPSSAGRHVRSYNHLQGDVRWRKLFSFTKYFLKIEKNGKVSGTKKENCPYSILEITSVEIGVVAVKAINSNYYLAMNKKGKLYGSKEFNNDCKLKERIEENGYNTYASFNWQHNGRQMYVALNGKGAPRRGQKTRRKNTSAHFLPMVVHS

As to `CN(C)CCCCCCNC(=O)[C@@H]1C[C@@H]2C(=O)NCC(=O)N2[C@@H]1c1cccc(OCCO)c1`, the composite z-score in test [1] was 1.39; in test [2], 0.156; in test [3], -0.0688; in test [5] it was 1.34; in test [6], 1.36; in [7], 0.654. Further, the composite z-score in [8] was determined as 1.48; in [9], 1.28; in test [10], 0.433; in test [11] it was 1.12; in [13] it was 1.36; in test [14], 0.138. Also, the composite z-score in [15] is -0.708; in test [16] it was -0.0222; in test [17] it was 0.0948; in test [18] it was 0.107; in test [19], 1.88; in [20] it was -0.0783. Further, the z-score in [4] was 0.0236 (inactive); in [12], -0.358.

For the compound `COc1ccc(C(=O)Nc2cccc(CN3C(=O)[C@@]4(O[C@@H](CCn5cc([C@H](O)c6ccccc6)nn5)[C@H]([Si](C)(C)c5ccc(OC)cc5)[C@H]4C)c4ccccc43)c2)cc1`, the composite z-score in test [1] was 1.19; in test [2], 0.142; in [3] it was 0.634; in [5] it was 1.21; in test [6], 0.175; in [7], -0.219. The composite z-score in [8] is 0.206; in [9] it was 0.249; in test [10], 1.16; in [11], -0.32; in test [13], 0.534; in test [14], -0.0819. Besides, the composite z-score in test [15] was -0.346; in test [16], 0.0279; in [17] it was -0.262; in test [18], -0.205; in test [19], 0.485; in [20], 0.935. For the same compound, the z-score in test [4] was -1.46 (inactive); in [12] it was -5.06.

For the compound `CCCC[C@@H]1C[C@H]1[C@@H](NC(=O)c1ccccc1)c1ccccc1`, the composite z-score in test [1] was -0.563; in test [2], 0.599; in test [3] it was 0.781; in test [5] it was -0.232; in test [6] it was -0.949; in test [7], -0.151. Further, the composite z-score in test [8] was 0.227; in [9], -0.256; in test [10] it was 0.582; in test [11], 0.305; in test [13], -0.137; in test [14] it was -0.0221. The composite z-score in [15] is 0.635; in test [16] it was 0.298; in test [17] it was 0.121; in [18] it was 2.11; in test [19] it was -0.192; in [20], 0.012. The values for the z-score in test [4] and in [12] were 0.308 (inactive) and -0.978, respectively.

On to `CN(C)CCCCCCNC(=O)[C@@H]1C[C@@H]2C(=O)N[C@@H](Cc3ccccc3)C(=O)N2[C@@H]1c1cccc(OCCO)c1`, for which the composite z-score in test [1] turned out to be 1.12; in test [2], 0.182; in [3], 0.635; in test [5], 0.393; in test [6], 1.31; in [7], 0.464. Further, the composite z-score in test [8] is 0.721; in test [9] it was 0.872; in test [10] it was 0.728; in test [11], 1.39; in test [13], 0.637; in [14] it was -0.345. In addition, the composite z-score was -0.287 in [15]; -0.0472 in test [16]; 0.0756 in test [17]; 0.109 in test [18]; 1.93 in [19]; 2.64 in test [20]. For the same compound, the z-score was -0.326 (inactive) in test [4] and 1.73 in [12].

As to `COCCOC(=O)N1C(=O)[C@@]2(c3cc(C#CCC(C(=O)OC)C(=O)OC)ccc31)[C@H](c1ccccc1OCCO)N1[C@H](c3ccccc3)[C@H](c3ccccc3)OC(=O)[C@H]1[C@@H]2C(=O)Nc1nc2ccccc2s1`, the composite z-score in test [1] was found to be 1.46; in [2], 0.514; in test [3], 0.641; in test [5] it was 1.33; in [6] it was 1.14; in test [7], 0.692. For the same compound, the composite z-score in test [8] came to 1.4; in test [9], 0.785; in [10] it was 1.1; in [11] it was 0.678; in test [13], 0.691; in [14], 1.29. Further, the composite z-score is 0.522 in [15]; -0.0134 in [16]; -0.0146 in test [17]; 0.185 in test [18]; 1.99 in [19]; 2.06 in test [20]. Also, the z-score in test [4] is -1.04 (inactive); in test [12], -1.11.

With `Cc1c(NC(=O)/C(C#N)=C/C=C/c2ccccc2)c(=O)n(-c2ccccc2)n1C`, the composite z-score in [1] is 0.504; in test [2], -0.0814; in test [3] it was -0.366; in [5] it was -0.0134; in test [6], 0.234; in [7], 0.513. Besides, the composite z-score in test [8] was 0.573; in test [9], 0.425; in [10], 0.772; in test [11] it was -0.353; in test [13] it was 0.277; in test [14] it was 0.193. Besides, the composite z-score in test [15] was -0.0357; in test [16] it was -0.145; in test [17], -0.416; in test [18], -0.49; in test [19], -0.296; in test [20] it was 0.754. The z-score is 0.777 (inactive) in test [4] and -0.683 in [12].

Take `CCN(CC)c1ccc(N2CC=CC34O[C@@H]5/C=C\CCCOC(=O)C5[C@H]3C(=O)N(CCCO)[C@@H]4C2=O)cc1` (stereo not given in full): the composite z-score in test [1] was 1.47; in test [2] it was -0.136; in [3], 0.808; in test [5], -1.04; in [6] it was -0.422; in [7], -1.48. Also, the composite z-score is -0.88 in test [8]; -1.75 in test [9]; -0.222 in [10]; 0.941 in test [11]; -2.09 in test [13]; -0.629 in test [14]. Besides, the composite z-score in test [15] is 0.479; in [16], -0.197; in test [17], 0.14; in [18], -0.0238; in [19] it was 2.44; in test [20], -1.44. Besides, the z-score in [4] is 0.821 (inactive); in test [12], -0.597.

Regarding `[N-]=[N+]=Nc1ccccc1[C@@H]1OC(c2ccc(OCCCO)cc2)=N[C@]1(CCS(=O)(=O)c1ccccc1)C(=O)O`, the composite z-score came out at 1.25 in [1]; 0.541 in test [2]; 0.54 in test [3]; 1.11 in test [5]; 1.29 in test [6]; 0.452 in test [7]. For the same compound, the composite z-score in [8] turned out to be 1.44; in test [9] it was 0.227; in test [10], 1.31; in [11], 1.42; in test [13], 0.459; in [14], 1.35. Moreover, the composite z-score in test [15] is 0.304; in test [16], 0.383; in test [17] it was -0.0146; in test [18], -0.0345; in [19] it was 0.677; in test [20], 1.55. Besides, the z-score was -1.27 (inactive) in test [4] and 0.666 in test [12].

As to `COc1ccc([Si](C)(C)[C@@H]2[C@@H](CCO)O[C@]3(C(=O)N(Cc4ccc(N5C(=O)c6cccc7cccc5c67)cc4)c4ccccc43)[C@H]2C)cc1`, the composite z-score in test [1] is 1.03; in [2] it was 0.0129; in test [3] it was 0.598; in [5], -0.66; in test [6] it was -0.445; in test [7], -1.13. Besides, the composite z-score was -0.66 in test [8]; -0.674 in test [9]; -0.194 in test [10]; -1.27 in test [11]; -0.983 in [13]; 0.424 in [14]. Besides, the composite z-score was 1.09 in test [15]; -0.154 in [16]; -0.16 in test [17]; 0.094 in test [18]; -0.164 in test [19]; -0.0784 in test [20]. The values for the z-score in test [4] and in test [12] were -1.11 (inactive) and -4.81, respectively.

These data come from PubChem BioAssay.
